Reference: the antibiotic and cytotoxicity screens of Wong et al. (2023)
Among all 39,000 compounds or so, about 3,300 (8.5%) were called active. Many of the other results were omitted from the sample, so actives are more common in it than they were.

The compounds below were run on HepG2 (assay: cytotoxicity call (relative viability < 0.9)). Settings: 10 µM.

SMILES	cytotoxicity call
C[C@H]1CN([C@@H](C)CO)C(=O)Cc2cc(NC(=O)Nc3ccc4c(c3)OCO4)ccc2O[C@@H]1CN(C)S(C)(=O)=O	inactive
O=c1nc[nH]c2c1ncn2[C@@H]1C[C@@H](O)[C@H](CO)O1	inactive
C[C@@H]1CCCCO[C@@H](CN(C)S(C)(=O)=O)[C@@H](C)CN([C@@H](C)CO)C(=O)c2cc(N(C)C)ccc2O1	inactive
C[C@@H]1CN([C@@H](C)CO)C(=O)c2cc(NC(=O)Cc3ccccc3)ccc2O[C@@H](C)CCCCO[C@H]1CN(C)Cc1ccccc1	inactive
CO[C@H]1C[C@@H](C[C@@H](C)[C@H]2CC(=O)[C@@H](C)/C=C(\C)[C@@H](O)[C@@H](OC)C(=O)[C@@H](C)C[C@@H](C)/C=C/C=C/C=C(\C)[C@H](OC)C[C@H]3CC[C@@H](C)[C@@](O)(O3)C(=O)C(=O)N3CCCC[C@@H]3C(=O)O2)CC[C@@H]1OC(=O)C(C)(CO)CO	inactive
CC(C)Oc1oc(C(=O)NC2CCCCC2)c(-c2ccc(Cl)cc2)c1S(=O)(=O)c1ccc(Cl)cc1	inactive
C[C@@H]1CCCCO[C@@H](CN(C)S(=O)(=O)c2ccc(Cl)cc2)[C@@H](C)CN([C@@H](C)CO)C(=O)c2cc(NS(=O)(=O)c3cccs3)ccc2O1	inactive
O=C(Cc1ccc(-c2ccccc2)cc1)Nc1c(C(=O)Nc2ccc3c(c2)OCCO3)oc2ccccc12	inactive
C=CC[C@H](CC(=O)NCCO)C(=O)N[C@@H](COC(=O)[C@@H](CC=C)CC(=O)OC(C)(C)C)Cc1ccccc1	inactive
C=CCOC(=O)[C@H]1[C@@H]2C(=O)O[C@@H](c3ccccc3)[C@@H](c3ccccc3)N2[C@@H](c2ccc(OCCOC(=O)[C@H]3C[C@H]4C(=O)N[C@@H](CCCC[N+](C)(C)C)C(=O)N4[C@H]3c3ccc(O)cc3)cc2)[C@]12C(=O)Nc1ccc(I)cc12	inactive
C=C(C)C1CCC2(C(=O)O)CCC3(C)C(CCC4C5(C)CCC(O)C(C)(C)C5CCC43C)C12 (stereo not given)	inactive
C[C@@H]1CCCCO[C@H](CN(C)C(=O)Nc2cccc3ccccc23)[C@@H](C)CN([C@H](C)CO)C(=O)c2cc(NC(=O)NC3CCCCC3)ccc2O1	inactive
C[C@@H]1CN([C@@H](C)CO)C(=O)Cc2cc(NS(=O)(=O)c3ccc(Cl)cc3)ccc2O[C@H]1CN(C)Cc1ccc(Oc2ccccc2)cc1	active
C[C@@H]1CN([C@@H](C)CO)C(=O)c2cc(NC(=O)NC3CCCCC3)ccc2O[C@@H](C)CCCCO[C@@H]1CN(C)S(=O)(=O)c1cccs1	inactive
COCC#Cc1ccc2c(c1)O[C@@H](CN(C)C(=O)c1ccccc1F)[C@H](C)CN([C@@H](C)CO)S2(=O)=O	inactive
COc1ccc(NC(=O)N(C)C[C@@H]2Oc3ccc(NC(=O)Nc4ccc(C(F)(F)F)cc4)cc3C(=O)N([C@@H](C)CO)C[C@@H]2C)cc1	inactive
COc1cc(CC=Cc2ccccc2)c(OC)cc1O	inactive
COc1cccc(S(=O)(=O)N(C)C[C@H]2OCc3cnnn3CCCC(=O)N([C@@H](C)CO)C[C@H]2C)c1	inactive
C[C@@H]1CCCCO[C@@H](CN(C)S(=O)(=O)c2cccs2)[C@H](C)CN([C@H](C)CO)C(=O)c2cc(NC(=O)Cc3ccccc3)ccc2O1	active
NC(=O)CC1=NC(=O)CS1	inactive
COc1ccc(S(=O)(=O)N(C)C[C@H]2OCCCC[C@H](C)Oc3ccc(NC(=O)C4CCCCC4)cc3C(=O)N([C@@H](C)CO)C[C@H]2C)cc1	inactive
COc1ccc(S(=O)(=O)Nc2ccc3c(c2)C(=O)N([C@@H](C)CO)C[C@H](C)[C@H](CN(C)CC2CCCCC2)OCCCC[C@@H](C)O3)cc1	inactive

SMILES	cytotoxicity call
C[C@@H]1CN([C@H](C)CO)C(=O)c2cccc(NS(=O)(=O)c3ccc(F)cc3)c2O[C@@H]1CN(C)S(=O)(=O)c1cccs1	inactive
Cc1cc(C(F)(F)F)cc(Cl)n1	inactive
C[C@@H]1CN([C@@H](C)CO)C(=O)c2cc(NC(=O)Nc3ccc4c(c3)OCO4)ccc2O[C@@H](C)CCCCO[C@H]1CN(C)Cc1ccc(C(F)(F)F)cc1	inactive
N[C@H](C(=O)O)[C@H](O)c1ccc(O)c(O)c1	inactive
CC(C)(C)[S@](=O)N1Cc2cc(C(=O)NCC(F)(F)F)nc(-c3cccc(-c4cccc(F)c4)c3)c2[C@@H]1CCO	active
C[C@@H]1CN([C@@H](C)CO)C(=O)c2cc(NC(=O)C3CCCCC3)ccc2O[C@@H](C)CCCCO[C@@H]1CN(C)C(=O)Nc1cccc2ccccc12	active
C/C=C/c1ccc2c(c1)O[C@@H](CN(C)Cc1ccc(C(=O)O)cc1)[C@H](C)CN([C@H](C)CO)S2(=O)=O	inactive
C[C@@H]1CN([C@H](C)CO)C(=O)Cc2cc(NS(=O)(=O)c3ccc(F)cc3)ccc2O[C@H]1CN(C)Cc1ccc(Oc2ccccc2)cc1	active
C[C@H](CO)N1C[C@H](C)[C@@H](CN(C)Cc2ccc(Cl)c(Cl)c2)OCCCC[C@H](C)Oc2ccc(NC(=O)C3CCCCC3)cc2C1=O	inactive
COc1ccc2c3c([nH]c2c1)[C@@H](CO)N(C[C@]13CCN(CC1)Cc1ccccc1)C(=O)CN1CCOCC1	inactive
C[C@@H]1CN([C@@H](C)CO)C(=O)c2cc(NC(=O)Cc3cn(C)c4ccccc34)ccc2O[C@H]1CN(C)CC1CCCCC1	inactive
C[C@@H]1CCCCO[C@H](CN(C)C(=O)Nc2ccc(F)cc2)[C@@H](C)CN([C@H](C)CO)C(=O)c2cc(NS(=O)(=O)c3ccc(Cl)cc3)ccc2O1	inactive
C[C@H](CO)N1C[C@H](C)[C@H](CN(C)C(=O)Nc2cccc3ccccc23)Oc2ccc(NC(=O)C3CCCCC3)cc2C1=O	inactive
C[C@H](CO)N1C[C@H](C)[C@H](CN(C)Cc2ccc(C(=O)Nc3ccccc3N)cc2)Oc2ccc(NC(=O)Nc3ccccc3)cc2CC1=O	inactive
COc1cc2c(cc1OC)C1Cc3ccc(OC)c(OC)c3CN1CC2 (stereo not given)	inactive
O=C(N[C@H](c1ccc(F)cc1)c1ccc2ccccc2n1)C1CCN(CCOc2ccc(Cl)cc2)CC1	inactive
COc1ccc(NC(=O)Nc2ccc3c(c2)C(=O)N([C@@H](C)CO)C[C@H](C)[C@H](CN(C)C(=O)C2CCCCC2)OCCCC[C@@H](C)O3)cc1	inactive
C[C@@H]1CCCCO[C@@H](CN(C)S(=O)(=O)c2ccc(Cl)cc2)[C@@H](C)CN([C@@H](C)CO)C(=O)c2cc(NS(=O)(=O)c3ccc(Cl)cc3)ccc2O1	inactive
CC(CCC(=O)O)C1CCC2C3C(O)CC4CC(O)CCC4(C)C3CC(O)C12C (stereo not given)	inactive
C[C@@H]1CN([C@@H](C)CO)C(=O)c2cccc(NC(=O)Nc3ccc4c(c3)OCO4)c2O[C@@H]1CN(C)C(=O)Nc1ccc(C(F)(F)F)cc1	inactive
Cc1cccnc1[C@@H](NC(=O)C1CCN(CCOc2ccc(Cl)cc2Cl)CC1)c1ccc(F)cc1	inactive
CCC(=O)N1CCC(C(=O)O)CC1	inactive

SMILES	cytotoxicity call
C[C@H]1CN([C@@H](C)CO)C(=O)Cc2cc(NS(C)(=O)=O)ccc2O[C@H]1CN(C)Cc1ccc(C(=O)O)cc1	inactive
C[C@H](CO)N1C[C@H](C)[C@@H](CN(C)S(=O)(=O)c2ccc(Cl)cc2)OCCCC[C@H](C)Oc2ccc(NC(=O)Nc3ccccc3)cc2C1=O	inactive
C[C@H]1CN([C@@H](C)CO)C(=O)Cc2cc(NC(=O)CCCCCC(=O)Nc3ccccc3N)ccc2O[C@H]1CN(C)Cc1ccc(-c2ccccc2)cc1	active
C[C@@H]1CCCCO[C@H](CN(C)C(=O)Nc2ccc(C(F)(F)F)cc2)[C@H](C)CN([C@@H](C)CO)C(=O)c2cc(NC(=O)CCC(F)(F)F)ccc2O1	active
COc1cc(N)ccn1	active
Cc1noc(C)c1S(=O)(=O)N(C)C[C@H]1OCCCC[C@H](C)Oc2ccc(NC(=O)Nc3ccc(C(F)(F)F)cc3)cc2C(=O)N([C@H](C)CO)C[C@@H]1C	inactive
C[C@H](CO)N1C[C@H](C)[C@H](CN(C)CC2CC2)OCCCC[C@H](C)Oc2ccc(NC(=O)Nc3ccc(F)cc3)cc2C1=O	inactive
COc1ccc(NC(=O)N(C)C[C@@H]2OCCCC[C@H](C)Oc3ccc(NC(=O)c4ccccc4)cc3C(=O)N([C@H](C)CO)C[C@@H]2C)cc1	inactive
C[C@@H]1CN([C@@H](C)CO)C(=O)c2cc(NC(=O)Nc3ccc(C(F)(F)F)cc3)ccc2O[C@@H](C)CCCCO[C@@H]1CN(C)C(=O)CCCN(C)C	inactive
C[C@H](CO)N1C[C@H](C)[C@@H](CN(C)S(=O)(=O)c2ccc(Cl)cc2)OCCCC[C@H](C)Oc2ccc(NC(=O)Cc3ccccc3)cc2C1=O	active
Cc1noc(C)c1NC(=O)N(C)C[C@H]1Oc2ccc(NC(=O)Nc3cccc4ccccc34)cc2C(=O)N([C@H](C)CO)C[C@@H]1C	inactive
C[C@@H]1CN([C@@H](C)CO)C(=O)c2cccc(NC(=O)Nc3ccccc3)c2O[C@H]1CN(C)S(C)(=O)=O	inactive
C[C@H](CO)N1C[C@H](C)[C@H](CN(C)Cc2ccc(Oc3ccccc3)cc2)Oc2ccc(NC(=O)C3CC3)cc2C1=O	inactive
COc1ccccc1-c1ccc2c(c1)O[C@H](CN(C)CC1CCOCC1)[C@H](C)CN([C@@H](C)CO)S2(=O)=O	inactive
C[C@@H]1CN([C@@H](C)CO)C(=O)c2cc(NS(C)(=O)=O)ccc2O[C@@H]1CN(C)C(=O)Nc1ccc(C(F)(F)F)cc1	active
C(=N\c1nc2ccccc2[nH]1)/N(c1ccccc1)c1ccccc1	active
C[C@@H]1CN([C@@H](C)CO)S(=O)(=O)c2ccc(C#CCN(C)C)cc2O[C@H]1CN(C)Cc1ccccc1F	inactive
C[C@@H]1CN([C@H](C)CO)C(=O)c2cc(NC(=O)Nc3ccc4c(c3)OCO4)ccc2O[C@@H]1CN(C)S(C)(=O)=O	inactive
Cc1noc(C)c1S(=O)(=O)Nc1ccc2c(c1)CC(=O)N([C@@H](C)CO)C[C@@H](C)[C@@H](CN(C)Cc1ccc(Oc3ccccc3)cc1)O2	active
O=C(O)c1c(Br)c(Br)c(Br)c(Br)c1-c1c2ccc(=O)cc-2oc2cc(O)ccc12	inactive
C[C@@H](N)c1ccc(C(=O)Nc2ccnc3[nH]ccc23)cc1	active
